# Data: PubChem BioAssay AID1422 (Emory University Molecular Libraries Screening Center, 2008)
# “And” between values parts separate entries of the source, which are not always exact repeats. Equal values may be shown once. Hit rate of the full screen: of about 260,000 compounds, about 1,300 (0.5%) were called active.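 How the source made its calls: active means percent inhibition above 40 after rounding to a whole number; inactive means the rest.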 This excerpt belongs to a sample that is enriched for actives. Some structures have more than one record in an assay (separate samples or runs), and their calls can disagree.
# Target: Prostaglandin E2 receptor EP2 subtype (Homo sapiens) (UniProt P43116)
# Sequence (P43116 whole entry, looked up): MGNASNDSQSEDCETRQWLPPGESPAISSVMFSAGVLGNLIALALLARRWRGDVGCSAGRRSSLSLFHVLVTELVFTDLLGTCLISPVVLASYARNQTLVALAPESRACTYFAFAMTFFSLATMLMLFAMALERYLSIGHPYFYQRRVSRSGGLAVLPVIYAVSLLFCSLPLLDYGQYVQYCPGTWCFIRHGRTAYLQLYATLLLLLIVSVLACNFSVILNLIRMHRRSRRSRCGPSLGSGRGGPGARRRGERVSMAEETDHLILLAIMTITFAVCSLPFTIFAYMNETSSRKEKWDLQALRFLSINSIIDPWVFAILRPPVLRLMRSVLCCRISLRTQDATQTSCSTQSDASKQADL
# Assay: human EP2 receptor antagonists, primary screen, TR-FRET cAMP, C6 glioma cells (AID 1422);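 further: rat C6 glioma host cells with rolipram phosphodiesterase inhibitor present; the protocol text gives 20 µM as final concentration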
# Conditions: C6 glioma cells expressing human EP2, cAMP TR-FRET; at 25 µM; stronger effect = higher value; cells stimulated with saturating PGE2
row,SMILES,inhibition
1,CCCc1[nH]nc2c1C(c1c(C)nn(-c3ccccc3)c1Cl)C(C#N)=C(N)O2 (stereo unspecified),25.4% (inactive)
2,COc1ccc(C2=NNC(c3cccnc3)=Nc3ccc(Br)cc32)cc1OC,6.87% (inactive)
3,CCN(CC)CCCN1C(=O)C(O)=C(C(=O)c2ccc(C)o2)C1c1ccccc1F (stereo unspecified),13.9% (inactive)
4,COc1ccc2[nH]c(=O)c(CN(CCCN(C)C)C(=S)Nc3ccccc3)cc2c1,9.95% (inactive)
5,Cc1ccc(C)c2[nH]c(=O)c(C(c3nnnn3Cc3ccc(F)cc3)N3CCc4ccccc4C3)cc12 (stereo unspecified),6.97% (inactive)
6,O=C1C=C(c2ccc(Cl)cc2)C(=O)N1Nc1ccccc1,134% (active)
7,COC(=O)c1ccc(Cn2nc([N+](=O)[O-])c(Cl)c2C)cc1,12.7% (inactive)
8,COc1ccc(Nc2ncnc3sc(-c4ccccc4)cc23)c(OC)c1,15.7% (inactive)
9,CCOc1ccc2nc(NC(=O)c3ccc(NC(C)=O)cc3)sc2c1,11.4% (inactive)
10,Cc1cccc2c(C(=O)Nc3cccc(C(=O)N4CCCCC4)c3)cc(=O)[nH]c12,4.42% (inactive)
11,O=C1c2cccc3cccc(c23)C(=O)N1c1ccc(N2C(=O)c3cccc4cccc(c34)C2=O)cc1,9.96% (inactive)
12,Cc1cc2ccccc2n1CCNC(=O)COc1ccc2ccccc2c1,73.2% (active)
13,COC(=O)c1ccc(-n2nnnc2SCC(=O)NCc2cccs2)cc1,10.1% (inactive)
14,COc1ccc(NS(=O)(=O)c2ccc(NC(=O)C(C)(C(F)(F)F)C(F)(F)F)cc2)nn1,14.1% (inactive)
15,CC(C)n1c(SCC(=O)N(Cc2ccccc2)C(C)(C)C)nc2c1c(=O)n(C)c(=O)n2C,9.83% (inactive)
16,O=C(c1ccc([N+](=O)[O-])cc1)[C@@H](Br)[C@@H](Br)c1ccnc2ccccc12,99.4% (active)
17,Cc1sc(NC(=O)Cn2c(=O)sc3ccccc32)c(C#N)c1C,7.54% (inactive)
18,CCOC(=O)c1c(-c2ccc(C)cc2C)csc1NC(=O)CSc1nnnn1C,44.2% (active)
19,CC(C)(C)c1cnnn1-c1ccc(S(N)(=O)=O)cc1,3.83% (inactive)

row,SMILES,inhibition
1,COc1cc(C2C(C(=O)c3ccc(C)o3)=C(O)C(=O)N2Cc2cccnc2)ccc1O (stereo unspecified),-0.43% (inactive)
2,CCOC(=O)c1cnc2c(c(C)nn2CC)c1Cl,4.46% (inactive)
3,Cc1cc(C(=O)NCCc2ccc(Cl)cc2)n(-c2ccccc2)n1,6.8% (inactive)
4,COc1ccc(Cc2nnc(NC(=O)Cc3ccc(Cl)cc3)s2)cc1OC,9.47% (inactive)
5,CCC(CN1CCC(C)CC1)NC(=O)Cc1c(C)nc(OC)nc1OC (stereo unspecified),0.46% (inactive)
6,CC(C)(C)NC(=O)Cn1nnc(-c2ccc(N)cc2)n1,7.5% (inactive)
7,Cc1ccc2c(c1)C1CN(C)CCC1N2C(=O)c1ccccc1NS(=O)(=O)c1ccc(F)cc1C (stereo unspecified),8.83% (inactive)
8,O=C(NC1CCCC1)C(c1ccccc1F)N(Cc1ccco1)C(=O)Cc1c[nH]c2ccccc12 (stereo unspecified),11.9% (inactive)
9,Clc1ccc(Nc2ncnc3c2nnn3Cc2ccccc2)cc1,7.31% (inactive)
10,O=C(O)[C@@H]1CS[C@]2(CCCN(Cc3ccccc3)C2)N1,46.7% (active)
11,COC(=O)C1=C(C)NC2=C(C(=O)c3ccccc32)C1c1ccc(-c2ccc(C(=O)O)cc2)o1 (stereo unspecified),42.5% (active)
12,CCN1CCN(CCNC(=O)c2ccc(/C=C3/Sc4ccccc4N(Cc4cccc(C)c4)C3=O)cc2)CC1,15.1% (inactive)
13,Cc1cccc2c(=O)c(C(=O)NN)c[nH]c12,5.35% (inactive)
14,COc1ccccc1CC(=O)Nc1ccc([N+](=O)[O-])cc1OC,2.1% (inactive)
15,Cc1ccc2c(c1)C1CN(C)CCC1N2C(=S)Nc1ccc(Cl)cc1Cl (stereo unspecified),15.3% (inactive)
16,CN(C)c1ccc(C=C2C(=O)OC3(CCCC3)OC2=O)cc1,41.7% (active) and 7.71% (inactive)
17,CCCN1C(=O)/C(=C/N(C(C)=O)c2ccccc2)SC1=S,12.5% (inactive)
18,CC1=CC(C)(C)N(C(=O)CSc2nccn2C)c2cc(C)ccc21,17.5% (inactive)
19,Cc1ccc(NC(=S)NC(=O)/C=C/c2ccc(Cl)cc2)cc1,5.92% (inactive)

row,SMILES,inhibition
1,CCOc1ccc2[nH]c(=O)c(CN(Cc3ccc4c(c3)OCO4)C(=O)Nc3ccc(C)cc3)cc2c1,10.3% (inactive)
2,CCCc1[nH]nc2c1C(c1ccc(Br)s1)C(C#N)=C(N)O2 (stereo unspecified),51.9% (active)
3,O=c1cc(CSc2nnc(Cn3nnc4ccccc43)o2)c2ccccc2[nH]1,7.33% (inactive)
4,CC1CCN(c2nc3c(c(=O)[nH]2)CCN(Cc2ccc(C(F)(F)F)cc2)C3)CC1,6.96% (inactive)
5,CCn1cc(C(=O)N[C@@H](C)Cn2nnc3ccccc32)c(=O)c2ccc(C)nc21,9.07% (inactive)
6,O=C(c1ccncc1)c1ccc([N+](=O)[O-])cc1,8.78% (inactive)
7,OC(CN1CCC(O)(c2cccc(C(F)(F)F)c2)CC1)c1ccccc1 (stereo unspecified),5.58% (inactive)
8,COc1ccc2[nH]c(=O)c(CN(Cc3ccc4c(c3)OCO4)S(=O)(=O)c3ccc(F)cc3)cc2c1,12% (inactive)
9,Cc1ccccc1C(=O)Nc1ccc(N2CCCCCC2)cc1,-0.3% (inactive)
10,COc1ccc(C2(C(=O)NCCn3nc(-c4cccs4)ccc3=O)CC2)cc1,4.83% (inactive)
11,Cc1ccc(-n2ccc(=O)c(C(=O)O)n2)cc1,11.4% (inactive)
12,C/C(N[O-])=C(\C)[N+]([O-])=[Co].CC(=N\[O-])/C(C)=N/[O-].[CH2-]CCN1CCOCC1.c1ccncc1,42.1% (active)
13,COc1ccccc1N=C1Sc2nc3cc4c(cc3cc2CN1CC1CCCO1)OCO4 (stereo unspecified),9.09% (inactive)
14,C[N+]1(CCN=C=NC2CCCCC2)CCOCC1,42.8% (active)
15,CC(=O)Nc1cccc([N+](=O)[O-])c1,3.91% (inactive)
16,CCN1/C(=C/C(=S)Nc2ccccc2)Sc2ccccc21,11.8% (inactive)
17,O=C1C=CC(=O)N1c1ccc(N2CCCCC2)cc1,106% (active)
18,CCOc1ccc(C2C(C(=O)c3ccco3)=C(O)C(=O)N2CCOC)cc1OC (stereo unspecified),8.68% (inactive)
